In PubChem BioAssay AID1159580 (chemical genetic matrix, 2015):
Values joined by “and” are separate entries in the source; they are usually repeats but may differ in a detail not shown here. Equal entries are not always repeated. About 2,000 (36%) of roughly 5,500 compounds were called active. Not shown: some 18% with an inconclusive outcome. No stated cut-off is given here; in the data, active means normalized growth mostly below about 0.91 (no sharp cut-off); inconclusive means no clear call, values can overlap the other calls; inactive means mostly above about 0.92. Some of the results follow.

Experiment: chemical genetic growth profiling, strain panel (AID 1159580);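 further: tested at 20 µM; growth read once vehicle control cultures reached saturation at 30 °C; 1 = growth at the plate median or of vehicle wells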
Details: S. cerevisiae deletion strains, growth OD

Measured: normalized growth

O=C(O)CCC(=O)c1ccc(-c2ccccc2)cc1
0.971 (inactive) and 0.676 (active): locus YJL095W, strain BCK1, stronger effect = lower value
inactive: locus YAL013W, strain DEP1, stronger effect = lower value 0.985 | locus YAL021C, strain ccr4, stronger effect = lower value 1.01 | locus YAL026C, strain drs2, stronger effect = lower value 0.976 | locus YAL030W, strain snc1, stronger effect = lower value 0.991 | locus YBL061C, strain skt5, stronger effect = lower value 0.989 | locus YBR009C, strain hhf1, stronger effect = lower value 0.998 | locus YBR021W, strain FUR4, stronger effect = lower value 0.964 | locus YBR023C, strain chs3, stronger effect = lower value 0.983 | locus YBR171W, strain sec66, stronger effect = lower value 0.983 | locus YBR229C, strain ROT2, stronger effect = lower value 0.986 | locus YBR231C, strain swc5, stronger effect = lower value 0.981 | locus YBR279W, strain paf1, stronger effect = lower value 0.975 | locus YCL011C, strain gbp2, stronger effect = lower value 1 | locus YCL016C, strain dcc1, stronger effect = lower value 0.999 | locus YCL029C, strain bik1, stronger effect = lower value 0.934 | locus YCL069W, strain vba3, stronger effect = lower value 0.983 | locus YCR088W, strain abp1, stronger effect = lower value 1.01 | locus YDL005C, strain med2, stronger effect = lower value 0.991 | locus YDL035C, strain GPR1, stronger effect = lower value 0.989 | locus YDL040C, strain nat1, stronger effect = lower value 0.986 | locus YDL074C, strain BRE1, stronger effect = lower value 0.957 | locus YDL101C, strain DUN1, stronger effect = lower value 0.959 | locus YDL134C, strain PPH21, stronger effect = lower value 0.972 | locus YDL185W, strain tfp1, stronger effect = lower value 0.962 | locus YDL192W, strain arf1, stronger effect = lower value 0.971 | locus YDR001C, strain nth1, stronger effect = lower value 0.982 | locus YDR069C, strain doa4, stronger effect = lower value 0.986 | locus YDR101C, strain arx1, stronger effect = lower value 0.964 | locus YDR150W, strain NUM1, stronger effect = lower value 0.99 | locus YDR159W, strain sac3, stronger effect = lower value 1.02 | locus YDR162C, strain NBP2, stronger effect = lower value 0.986 | locus YDR195W, strain ref2 0.929 | locus YDR297W, strain sur2, stronger effect = lower value 0.99 | locus YDR318W, strain mcm21, stronger effect = lower value 0.963 | locus YDR334W, strain swr1, stronger effect = lower value 0.977 | locus YDR335W, strain msn5, stronger effect = lower value 0.953 | locus YDR388W, stronger effect = lower value 0.958 | locus YDR392W, strain spt3, stronger effect = lower value 1.02 | locus YDR502C, strain sam2, stronger effect = lower value 0.987 | locus YEL003W, strain gim4, stronger effect = lower value 0.954 | locus YEL037C, strain rad23, stronger effect = lower value 0.97 | locus YEL061C, strain CIN8 (second series), stronger effect = lower value 0.978 | locus YEL061C, strain CIN8, stronger effect = lower value 0.998 | locus YER015W, strain faa2, stronger effect = lower value 0.991 | locus YER016W, strain bim1, stronger effect = lower value 0.995 | locus YER110C, stronger effect = lower value 0.973 | locus YER111C, strain swi4, stronger effect = lower value 0.988 | locus YER155C, strain BEM2 (second series), stronger effect = lower value 0.958 | locus YER155C, strain BEM2, stronger effect = lower value 0.986 | locus YER167W, strain BCK2, stronger effect = lower value 0.987 | locus YFR010W, strain ubp6, stronger effect = lower value 0.986 | locus YGL086W, strain mad1, stronger effect = lower value 0.985 | locus YGL167C, strain pmr1, stronger effect = lower value 0.969 | locus YGL173C, strain kem1, stronger effect = lower value 0.965 | locus YGL227W, strain vid30, stronger effect = lower value 1 | locus YGL240W, strain doc1, stronger effect = lower value 0.929 | locus YGL248W, strain PDE1, stronger effect = lower value 0.98 | locus YGL253W, strain hxk2, stronger effect = lower value 0.972 | locus YGR078C, strain PAC10, stronger effect = lower value 0.96 | locus YGR135W, strain pre9, stronger effect = lower value 0.946 | locus YGR229C, strain SMI1, stronger effect = lower value 0.986 | locus YGR252W, strain gcn5, stronger effect = lower value 0.861 | locus YHR013C, strain ard1, stronger effect = lower value 1 | locus YHR027C, strain rpn1, stronger effect = lower value 1 | locus YHR079C, strain IRE1 (second series), stronger effect = lower value 0.947 | locus YHR094C, strain hxt1, stronger effect = lower value 0.984 | locus YHR129C, strain ARP1, stronger effect = lower value 0.988 | locus YHR142W, strain chs7, stronger effect = lower value 0.94 | locus YHR200W, strain rpn10, stronger effect = lower value 0.975 | locus YIL066C, strain RNR3, stronger effect = lower value 0.973 | locus YIL073C, strain SPO22, stronger effect = lower value 0.948 | locus YIL125W, strain kgd1, stronger effect = lower value 0.967 | locus YIR030C, strain dcg1, stronger effect = lower value 0.974 | locus YJL092W, strain hpr5, stronger effect = lower value 0.998 | locus YJL095W, strain BCK1 (second series), stronger effect = lower value 0.997 | locus YJL115W, strain asf1, stronger effect = lower value 0.981 | locus YJL129C, strain trk1, stronger effect = lower value 0.915 | locus YJL134W, strain LCB3, stronger effect = lower value 0.99 | locus YJL154C, strain vps35, stronger effect = lower value 0.996 | locus YJL164C, strain tpk1, stronger effect = lower value 0.996 | locus YJL166W, strain qcr8, stronger effect = lower value 0.976 | locus YJL168C, strain set2, stronger effect = lower value 0.972 | locus YJL187C, strain SWE1 (second series), stronger effect = lower value 0.948 | locus YJR043C, strain POL32, stronger effect = lower value 0.937 | locus YJR075W, strain HOC1, stronger effect = lower value 0.963
0.994 (inactive) and 0.66 (active): locus YHR030C, strain SLT2, stronger effect = lower value
active: locus YDR137W, strain rgp1, stronger effect = lower value 0.793 | locus YGL078C, strain dbp3, stronger effect = lower value 0.842 | locus YHR079C, strain IRE1, stronger effect = lower value 0.739 | locus YJR066W, strain TOR1, stronger effect = lower value 0.706
